{
  "source": "PubChem BioAssay (NCATS)",
  "note": "Inconclusive results are not listed. A call without a number means that no potency is given here. Activity calls are given as the source filed them. Calls come from the whole dose curve; as a rule, active = well fitted cell-killing curve with a large enough effect; inconclusive = small, poorly fitted or top-dose-only effect; inactive = flat fitted curve, though single readings scatter. Potency is the fitted concentration of half-maximal effect.",
  "data": [
    {"experiment": "Cell Viability - LYMP2-023 (AID 975); note: nearly all actives have a fitted effect of over 55% in size", "conditions": "LYMP2-023 lymphoblastoid cell viability; series mostly up to 92.2 µM", "description": "NIH Chemical Genomics Center [NCGC]\nNIH Molecular Libraries Screening Centers Network [MLSCN]\nNational Institutes of Environmental Health Sciences [NIEHS]\nNational Toxicology Program [NTP]\nWe have developed a 1536-well cell-based assay for quantitative high throughput screening (qHTS) against a number of cell lines to determine in vitro cytotoxicity of small molecules. This particular assay uses a human lymphoblastoid cell line (LYMP2-023) purchased from Coriell Institute for Medical Research.\nNCGC Assay Protocol Summary:\nThe CellTiter-Glo luminescent cell viability assay (Promega) is a homogeneous method to measure the number of viable cells in culture. The end point readout of this assay is based on quantitation of intracellular ATP, an indicator of metabolic activity, using the luciferase reaction. Luciferase catalyzes the oxidation of beetle Luciferin to oxyluciferin and light in the presence of ATP. The luminescent signal is proportional to amount of ATP present.\nUsing the CellTiter-Glo luminescent cell viability assay, the amount of cellular ATP was measured in the lymphoblastoid cell line with complete culture medium following compound treatment for 24 hours. The assay was performed in opaque white Kalypsys 1536-well plates. In the screen, tetraoctylammonium bromide was used as positive control. Library compounds were measured for their ability to cause acute toxicity in the cell line, as reflected by a decrease in intracellular ATP levels, in a concentration-dependent manner. […] AC50 values were determined from concentration-response data modeled with the standard Hill equation.\nqHTS protocol for CellTiter Glo lymphoblastoid cellular assay\n[Step] [Parameter] [Value] [Description]\n1. Reagent; 5 uL; 2500 lymphoblastoid cells/well\n2. Time; 5 hr; 37 C incubation\n4. Controls; 23 nL; Tetraoctylammonium bromide 6.4pM to 92 uM\n5. Time; 24 hr; 37 C incubation\n6. Reagent; 5 uL; CellTiter Glo reagent\n7. Time; 30 min; Room Temperature\n8. Detection; Luminescence; Viewlux plate reader\nKeywords: cell viability, cytotoxicity, lymphoblastoid cell line, luminescence, NTPHTS, NTPHTS_NCGC, NIEHS, DSSTox, MLSMR, MLSCN, NIH Roadmap, qHTS, NCGC", "values": [
      {"compound": "Cc1ccc(N(C)C)cc1", "Potency": "inactive"},
      {"compound": "NC(=O)/N=N/C(N)=O", "Potency": "inactive"},
      {"compound": "CCCCC(CC)CO", "note": "(stereo not given)", "Potency": "inactive"},
      {"compound": "Cc1cccc2sc(N)nc12", "Potency": "inactive"},
      {"compound": "Cc1cc(C)cc([N+](=O)[O-])c1", "Potency": "inactive"},
      {"compound": "Cc1ccc(C)c(O)c1", "Potency": "inactive"},
      {"compound": "O=C(O)CN(CC(=O)O)CC(=O)O", "Potency": "inactive"},
      {"compound": "C=CCCCC", "Potency": "inactive"},
      {"compound": "Cc1ccc(C)cc1", "Potency": "inactive"},
      {"compound": "Cc1c(N)cccc1N", "Potency": "inactive"},
      {"compound": "CCC(C)O", "note": "(stereo not given)", "Potency": "inactive"},
      {"compound": "OC(CCl)CCl", "Potency": "inactive"},
      {"compound": "O=C(O)c1c(Cl)cccc1Cl", "Potency": "inactive"},
      {"compound": "CCCCC(C=O)CC", "note": "(stereo not given)", "Potency": "inactive"},
      {"compound": "C=C(C)C(=O)OCC(C)O", "note": "(stereo not given)", "Potency": "inactive"},
      {"compound": "C1CCCC1", "Potency": "inactive"},
      {"compound": "CCCCC/C=C/C=C/C=O", "Potency": "50.1 µM (active)"},
      {"compound": "CCC(C)=O", "Potency": "inactive"},
      {"compound": "CC(O)COC(C)(C)C", "note": "(stereo not given)", "Potency": "inactive"},
      {"compound": "Cc1ccc(C(=O)O)cc1", "Potency": "inactive"},
      {"compound": "CCCOCC(C)OCC(C)O", "note": "(stereo not given)", "Potency": "inactive"},
      {"compound": "Oc1cccc(Nc2ccccc2)c1", "Potency": "inactive"},
      {"compound": "CC(C)(O)C(=O)O", "Potency": "inactive"},
      {"compound": "CNC(=O)c1ccccc1", "Potency": "inactive"},
      {"compound": "CC(C=O)Cc1ccc(C(C)(C)C)cc1", "note": "(stereo not given)", "Potency": "inactive"},
      {"compound": "O=[N+]([O-])c1ccc(CCO)cc1", "Potency": "inactive"},
      {"compound": "CC1(N)CCC(C(C)(C)N)CC1", "note": "(stereo not given)", "Potency": "inactive"},
      {"compound": "CC1=C(/C=C/C(C)=C/C=C/C(C)=C\\C=O)C(C)(C)CCC1", "Potency": "50.1 µM (active)"},
      {"compound": "C1COC1", "Potency": "inactive"},
      {"compound": "Cc1ccccc1C(=O)O", "Potency": "inactive"},
      {"compound": "CNc1ccc([N+](=O)[O-])cc1", "Potency": "inactive"},
      {"compound": "CCCCOCCOCCOCCCC", "Potency": "inactive"},
      {"compound": "COCCOC(=O)c1ccccc1C(=O)OCCOC", "Potency": "inactive"},
      {"compound": "C=Cc1ccccc1C=C", "Potency": "inactive"},
      {"compound": "CCCCCCCN", "Potency": "inactive"},
      {"compound": "Cc1ccc2ncccc2c1", "Potency": "inactive"},
      {"compound": "CCCOCC(C)O", "note": "(stereo not given)", "Potency": "inactive"},
      {"compound": "CCCCCNCCCCC", "Potency": "inactive"},
      {"compound": "Cc1ccc2ccccc2c1[N+](=O)[O-]", "Potency": "inactive"},
      {"compound": "Cc1ccc(C)c([N+](=O)[O-])c1", "Potency": "inactive"}
    ]}
  ]
}
